Out of some 1,500 compounds screened, about 460 (31%) were called active.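 How the source made its calls: active means viability at or below 80% at any tested concentration, marking the compound as toxic; inactive means the rest.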 A selection follows. Results with a measured potency or affinity are listed apart.
Experiment: THP-1 cell cytotoxicity, dose response, cytotoxicity control for Vif-APOBEC3G degradation inhibitor project, THP-1 cells (AID 1117359)
Settings: THP-1 viability, CellTiter-Glo luminescence, 72 h; series mostly up to 40 µM; viability: at the top concentration

| SMILES | viability |
| --- | --- |
| CCOC(=O)C1=C(COC(=O)/C=C/c2ccco2)NC(=O)NC1C (stereo not given) | 96.1% (inactive) |
| Cc1ccc(NC(=O)CN2C(=O)N/C(=C/c3ccco3)C2=O)cc1 | 106% (inactive) |
| C=CC1=C(C(=O)O)N2C(=O)C(NC(=O)Cc3ccccc3)C2SC1 (stereo not given) | 97.8% (inactive) |
| Cc1cc(C(=O)NCCCN2CCCC2=O)no1 | 111% (inactive) |
| CCOC(=O)C1=C(c2ccccc2)NC(=O)NC1c1cc(Cl)c(O)c(OC)c1 (stereo not given) | 101% (inactive) |
| Cc1nc(-c2noc(-c3ccccc3Cl)n2)c(C(F)(F)F)o1 | 86.2% (inactive) |
| COc1cccc(CC(=O)N2CCCC(CO)(Cc3ccc(F)cc3F)C2)c1 (stereo not given) | 80.7% (inactive) |
| COc1ccc(/C=N/NC(=O)CN2CCN(Cc3ccccc3)CC2)cc1Br | 101% (inactive) |
| O=C(COc1ccc([N+](=O)[O-])cc1)NC(C(=O)O)C(O)c1cccc([N+](=O)[O-])c1 (stereo not given) | 99.7% (inactive) |
| COc1cc(NC(=O)CSCC(=O)N(C)C2CCCCC2)cc(OC)c1 | 89.8% (inactive) |
| O=C(O)COc1ccc2c(c1)O/C(=C\c1ccco1)C2=O | 105% (inactive) |
| O=C(NC(=O)N1CCN(c2ccc([N+](=O)[O-])cn2)CC1)c1c(Cl)cccc1Cl | 106% (inactive) |
| CC(C)(C)OC(=O)N1CCN(c2ccc([N+](=O)[O-])cc2)CC1 | 93.8% (inactive) |
| CCc1ccccc1NC(=S)N(Cc1ccc(OC)cc1)CC1CCC(C(=O)O)CC1 (stereo not given) | 101% (inactive) |
| O=C(Cn1c(NCCO)nc2ccccc21)NCC(F)(F)F | 99.8% (inactive) |
| COc1cc(C(=O)NNC(=S)NCc2ccco2)cc(OC)c1OC | 84% (inactive) |
| Cc1ccc(C(CC(=O)NCc2ccco2)c2ccccc2)c(O)c1 (stereo not given) | 91.1% (inactive) |
| Cc1ccc(C(=O)N/C(=C/c2cccnc2)C(=O)NCc2ccco2)cc1 | 99% (inactive) |
| O=C(O)CSc1c2c(nc3cc(C(=O)Nc4cccc(C(F)(F)F)c4)ccc13)CCC2 | 103% (inactive) |
| COc1cc(/C=C2/C(=O)c3cccc([N+](=O)[O-])c3C2=O)c(Br)cc1O | 106% (inactive) |
| CCN(CC)c1ccc(NC(=O)CCS(=O)(=O)c2ccc(Br)cc2)c(C)c1 | 91.6% (inactive) |
| CCOC(=O)C(C)N1C(=O)S/C(=C\c2ccc(-c3ccccc3C(=O)O)o2)C1=O (stereo not given) | 93.5% (inactive) |
| CCN(CC)Cc1cc(O)c(CN(CC)CC)cc1O | 94.7% (inactive) |
| CNC[C@H](O)c1ccc(O)c(O)c1 | 92.2% (inactive) |
| COc1cccc(NC(=O)CSc2nnc(-c3ccco3)c(-c3ccco3)n2)c1 | 97% (inactive) |
| CCOC(=O)CNc1nc2ccccc2n2c(C)nnc12 | 96.8% (inactive) |
| COc1cc(NCCCNC(C)C)c2nccc(C)c2c1 | 85.1% (inactive) |
| COc1cc(CC(=O)NCC(C)(C)N2CCOCC2)cc(OC)c1OC | 103% (inactive) |
| C[C@H](NC(=O)c1ccco1)C(=O)Nc1cccc([N+](=O)[O-])c1 | 99.8% (inactive) |
| COc1ccc(OC)c(N2C(=O)[C@@H]3C(c4ccccc4Cl)=NO[C@@H]3C2=O)c1 | 96% (inactive) |

— PubChem BioAssay AID1117359 (Southern Research Institute, 2015)
